From PubChem BioAssay (NCATS) come the findings set out here.

SMILES strings stand for the structures. Inconclusive results are not listed. Entries that show only a call come without a potency. Active and inactive are the calls of the source. Calls follow the shape of the dose curve; as a rule, active = well fitted inhibition curve with a large enough effect; inconclusive = small, poorly fitted or top-dose-only effect; inactive = flat fitted curve, though single readings scatter.
Potency is read from the fitted curve at half-maximal effect.

The target of the experiment is Dual specificity protein kinase CLK4 (Homo sapiens) (UniProt Q9HAZ1). In words: qHTS Assay for Inhibitors of CDC-like Kinase 4 (ADP-FP Assay) (AID 1795). Also: nearly all actives have a fitted effect of over 60% in size. The conditions noted are these: Transcreener ADP fluorescence polarization; series mostly up to 50 µM. On the procedure: NIH Molecular Libraries Probe Production Centers Network [MLPCN] NIH Chemical Genomics Center [NCGC] MLPCN Grant: 1R03MH084827-01 Assay Submitter (PI): Tom Misteli NCGC Assay Overview: Clk4 (Invitrogen cat # PV3839) was assayed using ATP and the RS repeat peptide (AnaSpec cat # 61722) as substrates using Transcreener (trade mark), a competitive fluorescence polarization (FP) assay. For the present assay, we used the Orange TranscreenerTM ADP2 (BellBrooks Labs, Madison, Wis) detection system to monitor ADP production in the kinase reaction. […] This allows the ADP tracer to freely rotate leading to a decrease in the observed FP value. The amount of ADP produced can then be calculated using a calibration curve. The positive control for the assay was TG003 (Sigma-Aldrich, cat # 300801-52-9) which is a Clk4 inhibitor [2].
Dual specificity protein kinase CLK4 (Homo sapiens), sequence (Q9HAZ1 whole entry, looked up): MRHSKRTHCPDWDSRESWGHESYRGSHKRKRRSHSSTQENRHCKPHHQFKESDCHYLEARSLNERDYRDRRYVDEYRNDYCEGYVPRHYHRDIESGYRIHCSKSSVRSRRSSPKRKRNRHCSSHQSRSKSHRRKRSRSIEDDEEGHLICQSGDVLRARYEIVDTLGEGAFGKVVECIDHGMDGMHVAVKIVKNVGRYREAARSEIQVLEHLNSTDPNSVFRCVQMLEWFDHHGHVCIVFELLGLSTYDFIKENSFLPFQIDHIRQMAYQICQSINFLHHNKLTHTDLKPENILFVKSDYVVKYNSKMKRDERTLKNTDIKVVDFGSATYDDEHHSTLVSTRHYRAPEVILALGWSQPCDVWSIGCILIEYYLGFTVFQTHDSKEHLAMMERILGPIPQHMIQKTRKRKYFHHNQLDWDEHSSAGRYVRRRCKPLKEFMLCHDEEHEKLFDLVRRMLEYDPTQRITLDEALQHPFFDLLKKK
NCGC Assay Protocol Summary: Two uL/well of substrate-buffer solution (100 uM RS peptide, 1 uM ATP, 25 mM Tris pH7.5, 10 mM MgCl2, 0.5 mM EGTA, 2.5 mM DTT, 0.01% Triton X-100 final concentration) was dispensed into 1,536-well assay plates (Greiner, solid black medium-binding plates) with Aurora Discovery BioRAPTR Flying Reagent Dispenser (FRD; Beckton-Dickenson). Using a Kalypsys pin tool equipped with a 1,536-pin tool, 23 nL of compound solution was transferred to the assay plate. Two uL/well Clk4-buffer solution (6.25 nM Clk4, 25 mM Tris pH 7.5, 10 mM MgCl2, 0.5 mM EGTA, 2.5 mM DTT, 0.01% Triton X-100, final concentration) was then added using the FRD yielding a total kinase reaction volume of 4 uL/ well. Then 4 uL/well of detection mixture (4 nM orange fluorescent tracer, 1 ug/mL ADP antibody, final concentration) was then added after an hour and the polarization signal was measured using the EnVision plate reader (PerkinElmer, Waltham, MA) after 30 min of room temperature incubation using the following filters and program settings: BODIPY TMR FP dual Enh mirror (barcode 682); BODIPY-TMR 531 (barcode 105) excitation; BODIPY-TMR FP P/S polarized 595 nm filters (barcodes 210 and 211, respectively); 100% light; 150 flashes; 1.35 G-factor; Detector gains were 685 for the 1st detector; 630 for the 2nd detector.
On the technique in general: Quantitative high-throughput screening tests each substance at several concentrations.
Take `COc1ccccc1CNc1nc(-c2cccc(NS(C)(=O)=O)c2)nc2ccccc12`: the Potency entry is “inactive”.

Turning to `COCCn1c(=O)c(-c2cccs2)nc2cnc(Oc3ccccc3)nc21`, the Potency result was “inactive”.

Take `COc1cccc(Nc2ncc3ncc(=O)n(CCC#N)c3n2)c1`: the Potency is 2.51 µM (active).

On to `COc1ccc(CNc2cc(-c3cccc(NS(C)(=O)=O)c3)ncn2)c(OC)c1`, for which the Potency result is “inactive”.

On to `COc1ccccc1-c1nccc(NCc2cccs2)n1`, for which the Potency result was “inactive”.

On to `COc1cccc(-c2cncnc2NCCN2CCOCC2)c1`, for which the Potency result is “inactive”.

Regarding `COc1ccc2[nH]cc(CCNc3nc(-c4c(C)noc4C)nc4ccccc34)c2c1`, the Potency entry was “inactive”.

As for `COc1ccc(Oc2ncc3nc(-c4cccc(C#N)c4)c(=O)n(CCC#N)c3n2)cc1`, the Potency entry was “inactive”.

Turning to `COc1ccc(-n2c(=O)c(-c3cccs3)nc3cnc(N4CCN(C)CC4)nc32)cc1`, the Potency result is “inactive”.

`c1ccc2c(NCCN3CCOCC3)nc(-c3ccc4c(c3)OCO4)nc2c1`: the Potency entry is “inactive”.

As to `COc1ccc(Oc2ncc3nc(-c4ccc(F)cc4)c(=O)n(C[C@H]4CCCO4)c3n2)cc1`, the Potency result is “inactive”.

Take `COc1cccc(Cn2c(=O)c(CCc3ccccc3)nc3cnc(N(C)C)nc32)c1`: the Potency entry was “inactive”.

Regarding `CN(C)c1ncc2nc(CCc3ccccc3)c(=O)n(CCC#N)c2n1`, the Potency entry is “inactive”.

Consider `COc1ccccc1CNc1ncncc1-c1ccccc1Cl`, for which the Potency result was “inactive”.

On to `COc1cccc(Cn2c(=O)c(CCc3ccccc3)nc3cnc(N4CCN(C)CC4)nc32)c1`, for which the Potency entry is “inactive”.

Regarding `COc1cccc(-c2ccc3ncnc(N4CCNCC4)c3c2)c1`, the Potency is 1 µM (active).

With `COc1ccc(CNc2ncncc2-c2ccccc2OC)c(OC)c1`, the Potency result is “inactive”.

Regarding `COc1ccccc1CNc1nc(-c2ccoc2)nc2ccccc12`, the Potency result is “inactive”.

As for `COc1ccccc1-c1nc(N2CCN(C)CC2)c2ccccc2n1`, the Potency result is “inactive”.

`Cc1ccccc1-c1ccc2ncnc(NCCN3CCOCC3)c2c1`: the Potency entry is “inactive”.

As to `CN(Cc1ccco1)c1cc(-c2ccc3c(c2)OCO3)ncn1`, the Potency is 2.51 µM (active).

Consider `CN1CCN(c2nc(-c3cccnc3)nc3ccccc23)CC1`, for which the Potency result was “inactive”.

Take `COc1ccccc1CNc1ncncc1-c1ccc2c(c1)OCO2`: the Potency is 1 µM (active).

As to `COc1ccc2[nH]cc(CCNc3ncncc3-c3ccc4c(c3)OCO4)c2c1`, the Potency was 10 µM (active).

With `COc1cccc(-c2ccc3ncnc(Nc4ccccc4)c3c2)c1`, the Potency is 0.282 µM (active).

Consider `c1cn(-c2ncnc3ccc(-c4ccoc4)cc23)cn1`, for which the Potency was 0.0708 µM (active).

In the case of `CN(C)C(=O)c1ccc(-c2nc(N3CCOCC3)c3ccccc3n2)cc1`, the Potency entry is “inactive”.

For the compound `N#Cc1cccc(-c2nc(NCCN3CCOCC3)c3ccccc3n2)c1`, the Potency was 7.94 µM (active).

With `COc1ccc2[nH]cc(CCNc3ncncc3-c3ccccc3C(F)(F)F)c2c1`, the Potency result was “inactive”.

On to `CN(C)c1ncnc2ccc(-c3cccc(NS(C)(=O)=O)c3)cc12`, for which the Potency is 12.6 µM (active).

With `COc1ccccc1-c1ccc2ncnc(N3CCNCC3)c2c1`, the Potency is 7.94 µM (active).

For `N#CCCn1c(=O)c(-c2cccc(C#N)c2)nc2cnc(Oc3cccc(Cl)c3)nc21`, the Potency result was “inactive”.

With `O=c1c(CCc2ccccc2)nc2cnc(N3CCNCC3)nc2n1-c1ccccc1`, the Potency result was “inactive”.

`COc1ccc2[nH]cc(CCNc3ncncc3-c3ccoc3)c2c1`: the Potency was 3.55 µM (active).

For `CN(Cc1ccco1)c1nc(-c2cccnc2)nc2ccccc12`, the Potency is 12.6 µM (active).

As to `COCCn1c(=O)c(-c2cc(F)cc(F)c2)nc2cnc(N3CCN(C)CC3)nc21`, the Potency entry was “inactive”.

For the compound `CN(C)c1ncc2nc(CCc3ccccc3)c(=O)n(Cc3cccs3)c2n1`, the Potency entry is “inactive”.

Regarding `CN(Cc1ccco1)c1nc(-c2ccccc2C(F)(F)F)nc2ccccc12`, the Potency entry was “inactive”.

On to `CN1CCN(c2ncc3nc(-c4cccs4)c(=O)n(CCc4ccccc4)c3n2)CC1`, for which the Potency entry is “inactive”.

Take `COc1ncc2nc(CCc3ccccc3)c(=O)n(-c3ccccc3)c2n1`: the Potency result is “inactive”.
